Compounds with a hit are over-represented: about 1.5% of the library has one in this group of screens.
FID counter = displaces DNA intercalator in HCV helicase counter-screen | 290,000 tested, 0.17% active | DNA fluorescent intercalator displacement, fluorescence | inhibition, % at 7.9 µM; in the data active means inhibition above about 37%;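 further: 0% = vehicle and 100% = reference compound; higher means more ethidium bromide displaced from hairpin DNA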
RAD54 inh = blocks human RAD54 Holliday junction branch migration; FAM/BHQ fluorescence; inhibition, % at 10.4 µM; 360,000 tested, 0.14% active;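 active means mean normalized replicate activity at least 40 and at least half of replicates scoring 40 or more; inconclusive means only one of the two criteria met; inactive means mean below 40 and under half of replicates reaching 40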;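 further: 0% = median of neutral control wells and 100% = median of positive control wells; inhibitors cause a drop in the FAM fluorescence signal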
Glyco luc inh = blocks N-linked glycosylation in D54 reporter cells. reporter increase, % at 12.5 µM. 360,000 tested, 0.23% active. D54 ERlucT glycosylation luciferase reporter, 24 h; percent of 100 nM tunicamycin response;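 active means mean luciferase reporter signal, scaled so untreated is 0 and the glycosylation-blocking control 100, at or above a set limit in every replicate; inconclusive means mean reaches the limit but not every replicate does; inactive means mean below the limit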;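 further: luciferase carries N-glycosylation sites so blocking glycosylation raises the light; 0% = median of neutral control wells and 100% = median of 100 nM tunicamycin wells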
RAD52 anneal inh = inhibitors of human RAD52 DNA annealing. P43351. recombinant RAD52 DNA annealing, FRET fluorescence. inhibition, % at 18.7 µM. 360,000 tested, 0.46% active;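 active means every replicate showing at least 50% inhibition; inconclusive means mean inhibition at least 50% but not in every replicate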
Target sequence (P43351 whole entry, looked up): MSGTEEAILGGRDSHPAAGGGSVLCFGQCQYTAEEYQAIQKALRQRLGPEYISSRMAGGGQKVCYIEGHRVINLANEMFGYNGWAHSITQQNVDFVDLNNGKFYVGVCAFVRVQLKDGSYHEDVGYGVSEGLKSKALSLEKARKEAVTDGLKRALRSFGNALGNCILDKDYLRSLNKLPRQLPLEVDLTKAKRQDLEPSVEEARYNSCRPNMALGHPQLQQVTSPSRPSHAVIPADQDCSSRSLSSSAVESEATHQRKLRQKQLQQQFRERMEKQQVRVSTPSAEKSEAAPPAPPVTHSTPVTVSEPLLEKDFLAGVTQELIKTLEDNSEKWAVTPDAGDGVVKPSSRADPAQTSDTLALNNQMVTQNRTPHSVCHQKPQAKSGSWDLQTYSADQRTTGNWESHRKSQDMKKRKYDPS
miR-122 sensor = inhibitors of miR-122 in Huh7 cells | activation (reporter increase), % at 12.5 µM | 340,000 tested, 0.3% active | Huh7 miR-122 Renilla luciferase sensor, 48 h; neutral wells = 0, positive control = 100;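 active means mean replicate activation score at least 90 and every replicate individually at or above 90; inconclusive means only one of the two criteria met; inactive means neither criterion met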;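 further: higher luciferase means less miR-122 activity so hits act as miR-122 inhibitors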
NRP1-CendR mod = NRP-1/CendR interaction modulation | 360,000 tested, 0.85% active | FAM-RPARPAR peptide binding to NRP-1, fluorescence polarization | inhibition, % at 25 µM;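 active means inhibition or corrected inhibition above about 18%, plus a signal ratio from 0.5 to 1.5, limit read from the data, passing the limit was not always enough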
* = called active by the depositor; [ ] = dose if it differs, or a comment.

How did Cc1ccc(S(=O)(=O)/N=C2\C=C(Nc3cccc(C(=O)O)c3)C(=O)c3ccccc32)c(C)c1 do in these assays?
FID counter: 12; RAD54 inh: -13; Glyco luc inh: 6; RAD52 anneal inh: -11; miR-122 sensor: 10; NRP1-CendR mod: 38*

What do the screens show for `CO[C@H]1CN(C)C(=O)c2ccc(NC(C)=O)cc2OC[C@@H](C)N(C(=O)Cc2cccnc2)C[C@H]1C`?
RAD54 inh: 0; RAD52 anneal inh: -15

Results for CN(C)CC#Cc1ccc([C@H]2[C@@H](CO)N3CCCCN(C(=O)Nc4ccccc4F)C[C@H]23)cc1 ?
RAD54 inh: -4; RAD52 anneal inh: 70*; miR-122 sensor: 8[16.7 µM]

Results for COCCNc1nc(SC)nc2sc3c(c12)CCN(C)C3 ?
FID counter: 3; RAD54 inh: 10; Glyco luc inh: -2; RAD52 anneal inh: 10; miR-122 sensor: -8; NRP1-CendR mod: 1

What do the screens show for `CC1CC(C)CN(CCCNC(=O)C2CCN(c3ncnc4c3sc3cccc(F)c34)CC2)C1` (configuration not stated)?
FID counter: 10

What do the screens show for `O=C(COc1ccc(Cl)cc1)NCc1nnc(SCC(=O)NCCc2ccccc2)o1`?
FID counter: -15; RAD54 inh: 4; Glyco luc inh: 0; miR-122 sensor: -7; NRP1-CendR mod: 20*

Results for COc1ccccc1NC(=O)N[C@@H]1CC[C@H](CCNS(=O)(=O)c2ccc(C)cc2)O[C@H]1CO ?
RAD52 anneal inh: 2

How did CC1(C)C(=Cc2ccccc2)C(=O)c2ccccc21 do in these assays?
RAD54 inh: -17; Glyco luc inh: 0; RAD52 anneal inh: -2; NRP1-CendR mod: -6

How did COc1ccc(C(=O)NC2CC2)cc1OC1CCN(Cc2ccccc2)CC1 do in these assays?
FID counter: 6; RAD54 inh: 4; Glyco luc inh: -1; RAD52 anneal inh: -18; miR-122 sensor: -3; NRP1-CendR mod: 22*

Results for CCOC(=O)C1=CCN(S(=O)(=O)c2ccc(C)cc2)C1c1ccc(C)cc1 (configuration not stated) ?
RAD54 inh: 3; Glyco luc inh: 0; RAD52 anneal inh: -1; miR-122 sensor: -7; NRP1-CendR mod: -4

How did COc1ccc(Cl)cc1NC(=O)CN(C)CC(=O)Nc1cc(OC)c(OC)c(OC)c1 do in these assays?
FID counter: -35; RAD54 inh: -4; Glyco luc inh: 33*; RAD52 anneal inh: -20; NRP1-CendR mod: -1

What do the screens show for `CCOC(=O)CN1C(=O)C(C)(C)Oc2ccc(C(=O)Nc3ccccc3)cc21`?
FID counter: -16; RAD54 inh: -1; Glyco luc inh: -1; miR-122 sensor: 159*; NRP1-CendR mod: -3

Results for O=C(C1CCC1)N1CC2(C1)[C@@H](c1ccccc1)[C@@H](CO)N2C(=O)c1ccccn1 ?
RAD52 anneal inh: -8

How did CCN(CC(=O)Nc1ccc(OC)cc1)C(=O)c1ccc(NS(=O)(=O)c2ccc(C(C)=O)cc2)cc1 do in these assays?
Glyco luc inh: 0; RAD52 anneal inh: -12; miR-122 sensor: 6; NRP1-CendR mod: -5

What do the screens show for `O=C(Cc1ccccn1)NCC[C@H]1CC[C@@H](NC(=O)Nc2ccc(Cl)cc2)[C@@H](CO)O1`?
RAD54 inh: -1; RAD52 anneal inh: -14

Results for COC(=O)C[C@H]1CC[C@H]2[C@@H](COc3ccc(NC(=O)c4cnccn4)cc3C(=O)N2C)O1 ?
RAD54 inh: 0; RAD52 anneal inh: -8; miR-122 sensor: 27[16.7 µM]

How did CN(C)S(=O)(=O)c1ccc(NC(=S)NC(=O)C2CCC2)cc1 do in these assays?
FID counter: -18; RAD54 inh: 9; Glyco luc inh: 1; RAD52 anneal inh: -6; miR-122 sensor: 9; NRP1-CendR mod: 11

What do the screens show for `Cn1cnc2cc(NC(=O)c3ccco3)ccc21`?
FID counter: 1; RAD54 inh: -4; Glyco luc inh: -4; RAD52 anneal inh: -14; miR-122 sensor: -4; NRP1-CendR mod: 24*

Results for CCc1c(C(=O)NC2CCCCC2)[nH]c(C)c1C(C)=O ?
FID counter: -8; RAD54 inh: 17; Glyco luc inh: 0; miR-122 sensor: 212*; NRP1-CendR mod: -18

Results for CN(Cc1ccc2c(c1)CCCN2C)C(=O)[C@H]1O[C@@H](n2ccc(=O)[nH]c2=O)[C@H](O)[C@@H]1O ?
RAD54 inh: 8; Glyco luc inh: 3; RAD52 anneal inh: -357; miR-122 sensor: 5; NRP1-CendR mod: 27*

What do the screens show for `Cc1cc(C)nc(/N=C(\N)Nc2cccc(OCc3ccccc3)c2)n1`?
FID counter: 4; RAD54 inh: -1; Glyco luc inh: 20; RAD52 anneal inh: 49; miR-122 sensor: 30; NRP1-CendR mod: -2

How did CC(C)(C)NC(=O)C(c1cccs1)N(C(=O)c1csnn1)c1cccc(F)c1 (configuration not stated) do in these assays?
FID counter: -15; Glyco luc inh: -1; RAD52 anneal inh: -13; NRP1-CendR mod: -3

What do the screens show for `O=C1c2c(O)cccc2C(C2OC(CO)[C@@H](O)[C@H](O)[C@H]2O)c2cc(CO)cc(O)c21` (some centres not stated)?
RAD54 inh: 5; Glyco luc inh: 0; RAD52 anneal inh: 10; miR-122 sensor: -5; NRP1-CendR mod: 37*

What do the screens show for `Cc1nn(-c2ccccc2)c(N2CCCCC2)c1/C=N/NC(=O)c1ccncc1`?
FID counter: -35; Glyco luc inh: -2; RAD52 anneal inh: -1; NRP1-CendR mod: 7

Results for COc1cc2nc(=S)n(CCCN3CCOCC3)c(N)c2cc1OC ?
FID counter: 45*; Glyco luc inh: 2; NRP1-CendR mod: 4

How did COc1ccccc1-c1ccc([C@H]2[C@@H](CO)N3CCCCN(C(=O)c4ccncc4)C[C@H]23)cc1 do in these assays?
RAD54 inh: -3; RAD52 anneal inh: 13; miR-122 sensor: 1[16.7 µM]

How did CN(c1ccc(C(=O)NCCSCc2ccco2)cc1)S(C)(=O)=O do in these assays?
FID counter: -10; RAD54 inh: -12; Glyco luc inh: 0; miR-122 sensor: 0; NRP1-CendR mod: -9

Source: PubChem BioAssay
